Experimental data: PubChem BioAssay (EPA / NIEHS)
“And” between values parts separate entries of the source, which are not always exact repeats. Equal entries are not always repeated. More than one record can exist for a structure, and the calls need not agree. The source made the active and inactive calls. Rule for the calls: active = hit-call score of the fitted dose curve at least 0.9, where 1 is the maximum; inactive = score below 0.9.

Experiments:
[1] = target: Transcription factor E2F1 (Homo sapiens) (UniProt Q01094); assay: ATG_E2F_CIS: Attagene CIS-FACTORIAL HepG2 Assay for human E2F Transcription Factor 1 (AID 2282935); conditions: HepG2 Attagene cis-reporter, E2F reporter RNA transcripts; actives raise or lower the signal
Summary of the method: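 Cis-element reporter mRNA induction in transiently transfected HepG2, 24 h exposure. Activity fitted in both directions relative to DMSO negative control.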

[2] = ATG_E_Box_CIS: Attagene CIS-FACTORIAL HepG2 Assay for human Enhancer Box (E-box) (AID 2282936); conditions: HepG2 E-box cis-reporter transcription, actives raise or lower the signal
Summary of the method: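 Cells: HepG2 (human liver), transient MRTU transfection. Exposure 24 h. RNA → oligo(dT) RT → PCR → 6-FAM label → HpaI → CE. Activity fitted both directions relative to DMSO.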

[3] = ATG_EGR_CIS: Attagene CIS-FACTORIAL HepG2 Assay for human Early Growth Response 1 (EGR1) (AID 2282938); conditions: HepG2 Attagene CIS-FACTORIAL EGR reporter mRNA; actives raise or lower the signal
Summary of the method: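 Fluorescent capillary-electrophoresis signal of reporter cDNA fragments serves as read-out. HepG2 cells bear transiently transfected cis-promoter reporter units and are exposed 24 h; gain- or loss-of-signal is fitted against DMSO.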

[4] = ATG_M_19_CIS: Attagene CIS-FACTORIAL HepG2 Assay for M19 Transcription Factor (Internal Marker) (AID 2282939); conditions: HepG2 Attagene CIS-FACTORIAL M19 internal marker reporter; actives raise or lower the signal
Summary of the method: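 Internal marker readout, fitted in both directions against DMSO, from HepG2 cells carrying transfected cis-element reporter constructs; RT-PCR and capillary electrophoresis of reporter mRNA after 24 h exposure.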

[5] = ATG_ERE_CIS: Attagene CIS-FACTORIAL HepG2 Assay for Estrogen Response Element (ERE) (AID 2282940); conditions: HepG2 ERE cis-reporter, Attagene RNA transcript; actives raise or lower the signal
Summary of the method: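 After 24 h compound treatment, RNA from transfected HepG2 cells was reverse-transcribed, reporter cDNA PCR-amplified, FAM-labelled, HpaI-cut and resolved by capillary electrophoresis. ERE-driven cis reporter transcripts reflect endogenous factors; gain or loss scored against DMSO.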

[6] = ATG_Ets_CIS: Attagene CIS-FACTORIAL HepG2 Assay for human Erythroblast Transformation Specific (ETS) (AID 2282941); conditions: HepG2 ETS cis-reporter transcription, actives raise or lower the signal
Summary of the method: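 After transient cis-reporter transfection, HepG2 cells receive test chemical for 24 h. Reporter mRNA levels, measured by RT-PCR and capillary electrophoresis fluorescence, are analysed bidirectionally relative to the DMSO baseline.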

[7] = target: Hepatocyte nuclear factor 3-beta (Homo sapiens) (UniProt Q9Y261); assay: ATG_FoxA2_CIS: Attagene CIS-FACTORIAL HepG2 Assay for human Forkhead box A2 (FOXA2) (AID 2282942); conditions: HepG2 cis-reporter transcription factor activity, 24 h; actives raise or lower the signal
Summary of the method: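 Fluorescence signal of reporter cDNA fragments, separated by capillary electrophoresis, reflects endogenous transcription factor activity in transfected HepG2 after 24 h. Both increases and decreases fitted against DMSO.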

[8] = ATG_FoxO_CIS: Attagene CIS-FACTORIAL HepG2 Assay for human Forkhead box O (FoxO) (AID 2282943); conditions: HepG2 Attagene cis-reporter, FoxO element, mRNA; actives raise or lower the signal
Summary of the method: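 Endogenous transcription factor activity read from multiplexed cis-promoter reporter transcripts in transiently transfected HepG2, 24 h after dosing. Reporter RNA measured via RT-PCR plus capillary electrophoresis of FAM-labeled products; gain or loss relative to DMSO.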

[9] = ATG_GATA_CIS: Attagene CIS-FACTORIAL HepG2 Assay for human GATA Binding Protein (AID 2282944); conditions: HepG2 GATA cis-element reporter, Attagene multiplex mRNA; actives raise or lower the signal
Summary of the method: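 Reporter transcripts from a GATA cis-regulated unit, among multiplexed reporters in transfected HepG2 cells, were measured by RT-PCR with capillary electrophoresis after 24 h dosing. Induction or loss scored relative to DMSO.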

[10] = ATG_M_61_CIS: Attagene CIS-FACTORIAL HepG2 Assay for M61 Transcription Factor (Internal Marker) (AID 2282937); conditions: HepG2 Attagene CIS-FACTORIAL M61 internal marker reporter; actives raise or lower the signal
Summary of the method: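 Using transiently transfected HepG2 liver cells, reporter transcript levels were assessed 24 h post-dosing by RT-PCR and capillary electrophoresis. Changes in either direction were fitted relative to DMSO controls.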

Sequence of Transcription factor E2F1 (Homo sapiens) (Q01094 whole entry, looked up): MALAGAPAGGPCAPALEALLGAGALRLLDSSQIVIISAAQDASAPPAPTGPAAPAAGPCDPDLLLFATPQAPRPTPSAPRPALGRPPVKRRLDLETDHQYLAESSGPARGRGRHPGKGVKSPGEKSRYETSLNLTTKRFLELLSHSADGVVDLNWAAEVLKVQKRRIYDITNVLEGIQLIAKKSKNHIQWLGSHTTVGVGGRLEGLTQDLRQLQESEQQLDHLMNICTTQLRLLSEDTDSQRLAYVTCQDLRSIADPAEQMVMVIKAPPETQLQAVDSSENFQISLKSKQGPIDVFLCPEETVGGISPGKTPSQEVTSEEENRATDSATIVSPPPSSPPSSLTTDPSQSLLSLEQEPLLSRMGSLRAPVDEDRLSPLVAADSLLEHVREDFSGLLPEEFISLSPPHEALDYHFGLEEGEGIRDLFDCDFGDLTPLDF
Sequence of Hepatocyte nuclear factor 3-beta (Homo sapiens) (Q9Y261 whole entry, looked up, the tested form may be a part): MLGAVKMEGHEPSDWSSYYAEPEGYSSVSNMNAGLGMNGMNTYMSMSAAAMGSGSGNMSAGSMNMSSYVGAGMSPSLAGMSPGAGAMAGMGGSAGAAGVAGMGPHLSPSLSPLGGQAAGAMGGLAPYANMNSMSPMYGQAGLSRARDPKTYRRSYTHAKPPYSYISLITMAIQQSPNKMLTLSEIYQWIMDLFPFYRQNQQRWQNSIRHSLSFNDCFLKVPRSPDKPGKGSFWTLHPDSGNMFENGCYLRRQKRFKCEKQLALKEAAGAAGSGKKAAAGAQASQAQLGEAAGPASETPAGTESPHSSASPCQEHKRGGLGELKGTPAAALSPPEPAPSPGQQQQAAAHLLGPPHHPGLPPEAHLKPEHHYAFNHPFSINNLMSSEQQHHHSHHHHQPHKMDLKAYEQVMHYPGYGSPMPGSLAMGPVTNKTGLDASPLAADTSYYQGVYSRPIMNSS

Row | SMILES | AC50 [1] | outcome [2] | AC50 [3] | outcome [4] | AC50 [5] | outcome [6] | outcome [7] | outcome [8] | outcome [9] | outcome [1] | outcome [10] | outcome [3] | outcome [5] | AC50 [2] | AC50 [6]
1 | CC(Cc1ccc(O)c(O)c1)C(C)Cc1ccc(O)c(O)c1 (stereo not drawn) | 33.4 µM (active) | inactive | 20.5 µM (active) | inactive | 8.81 µM (active) | inactive | inactive | inactive | inactive | – | – | – | – | – | –
2 | CCO[Si](CCC(F)(F)C(F)(F)C(F)(F)C(F)(F)C(F)(F)C(F)(F)F)(OCC)OCC | – | inactive | – | inactive | – | inactive | inactive | inactive | inactive | inactive | inactive | inactive | inactive | – | –
3 | FC(F)(F)C(F)(F)C(F)(F)C(F)(F)C(F)(F)CCI | – | inactive | – | inactive | 51.2 µM (active) | inactive | inactive | inactive | inactive | inactive | inactive | inactive | – | – | –
4 | CC(=O)Nc1ccc(N=Nc2cc(C)ccc2O)cc1 | – | inactive | – | inactive | – | inactive | inactive | inactive | inactive | inactive | – | inactive | inactive | – | –
5 | COC(OC(C)=O)c1ccccc1 (stereo not drawn) | – | inactive | – | inactive | – | inactive | inactive | inactive | inactive | inactive | inactive | inactive | inactive | – | –
6 | FC(F)(F)C(F)(F)C(F)(F)C(F)(F)CCI | – | inactive | – | inactive | 16.3 µM (active) | inactive | inactive | inactive | inactive | inactive | – | inactive | inactive | – | –
7 | C#C[C@]1(O)CC[C@H]2[C@@H]3CCc4cc(OC)ccc4[C@H]3CC[C@@]21C | – | inactive | – | inactive | 0.00935 µM (active) | inactive | inactive | inactive | inactive | inactive | inactive | inactive | – | – | –
8 | FC(F)(I)C(F)(F)C(F)(F)C(F)(F)I | – | inactive | – | inactive | 0.291 µM (active) | inactive | inactive | inactive | inactive | inactive | inactive | inactive | – | – | –
9 | O=S(=O)(OCC(F)F)C(F)(F)F | – | inactive | – | inactive | – | inactive | inactive | inactive | inactive | inactive | inactive | inactive | inactive | – | –
10 | CC(C)(C)C(=O)CC(=O)C(F)(F)C(F)(F)C(F)(F)F | – | inactive | – | inactive | – | inactive | inactive | inactive | inactive | inactive | inactive | inactive | inactive | – | –
11 | O=S(=O)(O)c1ccc2ccccc2c1 | – | inactive | – | inactive | – | inactive | inactive | inactive | inactive | inactive | inactive | inactive | inactive | – | –
12 | O=S(=O)(O)C(F)(F)C(F)(F)C(F)(F)C(F)(F)C(F)(F)C(F)(F)C(F)(F)F | – | inactive | – | inactive | 48.4 µM (active) and 69.9 µM (active) | inactive | inactive | inactive | inactive | inactive | inactive | inactive | – | – | –
13 | [Co] | – | inactive | – | inactive | – | inactive | inactive | inactive | inactive | inactive | inactive | inactive | inactive | – | –
14 | O=C(O)C(F)(F)C(F)(F)C(F)(F)F | – | inactive | – | inactive | 150 µM (active) | inactive | inactive | inactive | inactive | inactive | – | inactive | inactive | – | –
15 | OCC(F)(F)C(F)(F)C(F)(F)C(F)(F)C(F)(F)C(F)(F)F | 234 µM (active) | – | 248 µM (active) | inactive | – | – | inactive | inactive | inactive | – | inactive | – | inactive | 150 µM (active) | 236 µM (active)
